# GPR151 activ = activates the human receptor GPR151; PathHunter beta-arrestin GPR151 cells, luminescence; Q8TDV0; 650,000 compounds, 1% hits; AID 1508602; activation, % at 11.2 µM; in the data active means activation above about 4.9%;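 further: 0% = median of compound wells and 100% = cells with positive control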
# Target sequence (Q8TDV0 whole entry, looked up): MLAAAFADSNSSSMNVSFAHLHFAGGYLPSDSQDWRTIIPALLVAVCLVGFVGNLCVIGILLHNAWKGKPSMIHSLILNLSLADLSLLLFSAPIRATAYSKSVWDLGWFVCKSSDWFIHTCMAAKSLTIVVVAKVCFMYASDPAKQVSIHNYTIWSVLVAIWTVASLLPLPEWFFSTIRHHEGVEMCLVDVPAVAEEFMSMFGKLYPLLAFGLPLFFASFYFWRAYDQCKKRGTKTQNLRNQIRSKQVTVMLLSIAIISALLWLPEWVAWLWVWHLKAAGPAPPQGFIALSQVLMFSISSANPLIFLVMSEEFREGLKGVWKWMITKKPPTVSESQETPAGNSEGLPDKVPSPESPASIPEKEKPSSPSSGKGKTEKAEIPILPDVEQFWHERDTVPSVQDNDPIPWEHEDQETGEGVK
# FBW7 act = activators of human E3 ligase FBW7; Q969H0; AlphaScreen FBW7–phospho-cyclin E peptide binding, activator screen; normalized activity (activation), % at 26.1 µM; 650,000 compounds, 0.13% hits; in the data active means normalized activity above about 1.9%;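 further: purified mutant Fbw7 with reduced substrate affinity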
# MITF primary = blocks human microphthalmia-associated transcription factor; 650,000 compounds, 0.91% hits; AID 1259374; AlphaScreen MITF homodimerization, bead proximity signal; O75030; inhibition, % at 2.6 µM; in the data active means inhibition above about 50%;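 further: 0% = vehicle wells with protein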
# TEAD-YAP inh = TEAD-YAP interaction inhibition; 640,000 compounds, 1.4% hits; inhibition, % at 9.12 µM; HEK-TIYL cells, TEAD-Gal4/YAP UAS-luciferase luminescence; AID 1259422; in the data active means inhibition above about 32%;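 further: 0% = median of test compound wells and 100% = reference inhibitor wells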
# GPR151 confirm = confirmation of human GPR151 activators | activation, % at 11.2 µM | AID 1508609 | GPR151 PathHunter beta-arrestin cells, luminescence, 90 min; % of EA-reagent control over plate median | shares compounds with GPR151 activ | 6,700 tested, under 10 active;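 active means mean percent activation across replicates above the confirmation screen cutoff of 4.91%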
# GPR119 ag = activates human GPR119 in a GPR151 counter-screen. shares compounds with GPR151 activ. GPR119 PathHunter beta-arrestin cells, luminescence, 90 min; 0 = compound-well median, 100 = enzyme-acceptor control. activation, % at 11.2 µM. 6,700 compounds, 0.3% hits. AID 1508611;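 active means mean percent activation in the counterscreen above 29.09%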;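 further: counterscreen on off-target GPR119 to flag nonselective hits from the GPR151 activator screen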
# * marks the source's active call; other numbers are inactive results; . = no result shown. Most compounds without a hit are left out; they make up all but 3.5% or so of the library.
SMILES,GPR151 activ,FBW7 act,MITF primary,TEAD-YAP inh,GPR151 confirm,GPR119 ag
COc1ccc(C(=O)CN2Cc3ccccc3C2=N)cc1OC,0.5,-0.1,11.8,-84.3,.,.
Cc1ccccc1NC(=O)C1C2C=CC(C3CC23)C1C(=O)O (stereo unspecified),-0.4,0.1,17.4,-7.0,.,.
Cc1ccc(-c2cc(C(F)(F)F)n3ncc(C(=O)NC(C)C)c3n2)cc1,5.0*,-0.1,4.9,0.6,-0.3,-4.8
COc1ccc(CCNc2nc(SCc3cc(=O)n4ccccc4n3)nc3ccccc23)cc1OC,-1.6,0.0,7.3,-8.0,.,.
CC(=O)N1CCc2c(sc(NC(=O)Cc3ccccc3)c2C(N)=O)C1,5.3*,-0.1,2.9,1.2,0.2,0.4
COc1cc(OC)cc(-c2noc(C3CCN(S(=O)(=O)c4ccc(Cl)cc4)CC3)n2)c1,5.2*,0.3,2.5,-21.6,-0.1,0.2
O=C(O)C1C(C(=O)Nc2ccc(Cl)cc2)C2C=CC1C21CC1 (stereo unspecified),-1.5,0.5,17.8,-12.5,.,.
Cc1cc(=O)oc2cc(OC(C)C(=O)Nc3ccccc3)ccc12 (stereo unspecified),5.3*,0.5,-9.3,7.4,-0.3,-6.4
O=C(Nc1ccc(Br)cc1)c1cccc(N2C(=O)C3CCCCC3C2=O)c1 (stereo unspecified),7.5*,0.0,1.7,-8.5,-0.2,4.2
COc1cccc(N2CCN(C(=O)C3=C(C)C(=O)OC34CCCCC4)CC2)c1,5.6*,0.1,-5.5,-1.8,-0.2,1.2
c1cnc(N2CCN(Cc3c[nH]c4ccccc34)CC2)nc1,-0.1,0.0,10.0,3.5,.,.
COc1ccc(C2/C(=C(/O)c3ccc(C)cc3)C(=O)C(=O)N2CCCN(C)C)cc1OC (stereo unspecified),-1.4,0.0,5.9,-7.8,.,.
c1ccc(CN2CCC(=NNc3nc4ccccc4[nH]3)CC2)cc1,-0.8,-0.2,43.4,-10.9,.,.
N#Cc1c(-c2ccccc2)cc(-c2cccc([N+](=O)[O-])c2)c(C#N)c1N,5.9*,0.0,-11.0,13.6,-1.2,-1.8
COc1ccc(C(=O)COC(=O)c2ccc(Cl)cc2N)cc1,-0.3,-0.1,-3.5,-2.5,.,.
COc1ccc(/C=C(\C#N)C(=O)Nc2ccccn2)cc1,5.1*,0.1,4.5,2.2,1.5,6.5
COCCCNC(=O)NC(CCC(C)C)c1c(-n2cccc2)sc2c1CCN(C)C2 (stereo unspecified),8.2*,-0.1,-2.2,10.2,-0.5,-5.0
COc1ccc(C2CC(=O)C3=C(C2)Nc2ccccc2N(C(=O)C(F)(F)F)C3c2ccccc2)cc1 (stereo unspecified),5.1*,-0.2,-11.4,4.8,1.3,2.7
Cc1ccc(-c2csc(N3C(=O)CNC3=S)n2)cc1,5.7*,0.1,16.1,-46.5,-1.5,-18.8
Cc1cc(N2CCCCC2)nc2ccc(NC(=O)c3cccc([N+](=O)[O-])c3)cc12,16.9*,-0.1,1.9,7.1,0.7,10.2
CCC1C(=O)NCCN1Cc1ccc2c(c1)CN(C1CCSCC1)CCO2 (stereo unspecified),1.0,1.0,13.2,-2.0,.,.
COC(=O)C1=CN(c2ccc(C(=O)OC)cc2)C=C(C(=O)OC)C1c1cccc(F)c1,-0.9,0.2,5.0,11.9,.,.
CCOc1ccccc1OCCCN1CCNCC1,0.3,-0.1,-8.2,-5.4,.,.
COc1ccccc1CNS(=O)(=O)c1ccc(F)c(C(=O)Nc2ccc(F)cc2)c1,5.4*,0.5,17.5,2.4,0.5,-8.5
Cc1ccc(/C=C/C(=O)NCc2ccc(S(N)(=O)=O)cc2)o1,6.3*,-0.6,5.2,-5.6,-0.5,-4.5
CN1CC(=O)N(CCCC(=O)OCc2ccc(C#N)cc2)C1=O,7.7*,-0.1,-1.0,-1.9,1.1,7.3
O=C(N/N=C/c1cc(Cl)cc([N+](=O)[O-])c1O)c1ccccc1O,5.1*,-0.5,6.9,-1.4,-0.9,4.0
COc1ccccc1C(=O)Nc1cccc(N(C)C)c1,15.8*,-0.3,3.8,-11.2,0.0,-9.3
COc1ccccc1NC(=O)C1=C(C)NC(SCC(=O)Nc2ccccc2C)=C(C#N)C1c1ccc(C)s1 (stereo unspecified),1.0,0.2,10.5,-3.0,.,.
CCOc1ccc(-c2c(C)sc3ncn(CC(=O)O)c(=O)c23)cc1,1.0,-0.1,5.8,4.2,.,.
